For test [1], the target named is Sentrin-specific protease 8 (Homo sapiens) (UniProt Q96LD8). Kind of test: human SENP8 peptidase blockers, hit retest – biochemical, luminescence, single concentration, confirmation (AID 488912;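 active means mean inhibition across replicates above about 50%, limit read from the data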). As to conditions: Recombinant SENP8, Z-RLRGG-aminoluciferin luminescence, 60 min; at 12.5 µM; hits give high values.
The target of test [2] is Sentrin-specific protease 6 (Homo sapiens) (UniProt Q9GZR1). Nature of the test: inhibition of human SENP6 catalytic domain – biochemical, luminescence, single concentration, confirmation (AID 488915). The conditions noted are these: recombinant SENP6, Z-RLRGG-aminoluciferin luminescence; at 12.5 µM; hits give high values.
Sentrin-specific protease 6 (Homo sapiens), sequence (Q9GZR1 628-1112 limits assumed): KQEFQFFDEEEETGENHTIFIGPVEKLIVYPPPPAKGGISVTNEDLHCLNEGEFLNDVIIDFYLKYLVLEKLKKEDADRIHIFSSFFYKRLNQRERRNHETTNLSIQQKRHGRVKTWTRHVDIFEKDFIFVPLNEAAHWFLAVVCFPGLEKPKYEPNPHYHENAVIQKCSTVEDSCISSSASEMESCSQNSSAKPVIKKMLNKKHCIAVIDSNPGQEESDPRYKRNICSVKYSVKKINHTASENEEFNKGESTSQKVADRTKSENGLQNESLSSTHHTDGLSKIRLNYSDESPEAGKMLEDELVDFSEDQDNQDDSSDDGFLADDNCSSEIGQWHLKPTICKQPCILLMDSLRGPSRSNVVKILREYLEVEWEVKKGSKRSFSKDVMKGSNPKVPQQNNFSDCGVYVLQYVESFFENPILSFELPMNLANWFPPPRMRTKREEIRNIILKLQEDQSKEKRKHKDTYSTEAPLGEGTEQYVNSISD
For test [3], the target named is Sentrin-specific protease 7 (Homo sapiens) (UniProt Q9BQF6). Nature of the test: human SENP7 peptidase blockers, hit retest – biochemical, luminescence, single concentration, confirmation (AID 488917). As to conditions: recombinant SENP7, Z-RLRGG-aminoluciferin luminescence, 40 min; at 12.5 µM; hits give high values.
Sentrin-specific protease 7 (Homo sapiens), sequence (Q9BQF6 706-1050 limits assumed): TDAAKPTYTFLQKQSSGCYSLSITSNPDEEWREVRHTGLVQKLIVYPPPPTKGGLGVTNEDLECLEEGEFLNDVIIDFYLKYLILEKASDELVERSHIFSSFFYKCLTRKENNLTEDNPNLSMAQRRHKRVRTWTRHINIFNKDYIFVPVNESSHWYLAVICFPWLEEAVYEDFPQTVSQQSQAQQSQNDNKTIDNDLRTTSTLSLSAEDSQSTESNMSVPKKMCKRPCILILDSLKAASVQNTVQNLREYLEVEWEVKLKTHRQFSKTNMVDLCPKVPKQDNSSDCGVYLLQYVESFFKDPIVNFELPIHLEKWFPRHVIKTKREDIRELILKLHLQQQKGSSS
Test [4] concerns the target Caspase-3 (Homo sapiens) (UniProt P42574). Kind of test: human caspase-3 activity blockade, out-of-family – biochemical, single concentration, selectivity assay for SENP inhibitor project, confirmation (AID 488918;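 active means mean inhibition above about 50%, limit read from the data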;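 further: plate controls were enzyme with DMSO for no effect and wells without caspase-3 for full effect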). As to conditions: purified caspase-3, Z-DEVD-aminoluciferin luminescence, 60 min; at 12.5 µM; hits give high values.
Test [5] is described as follows: Ultra-Glo luciferase signal interference – biochemical, single concentration, SENP8 reaction pre-completed, artefact control for SENP inhibitor project, confirmation (AID 488919;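 active means mean inhibition above about 50% when retested at one dose, limit read from the data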;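 further: plate controls were DMSO wells with completed reaction for no effect and substrate without enzyme for full effect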). The conditions noted are these: Pre-incubated SENP8/Z-RLRGG-aminoluciferin, luciferase luminescence interference; at 12.5 µM; hits give high values.
Test [6] is described as follows: apoptosome-driven caspase-3 activation blockers – biochemical, fluorescence, DEVD-Rh110, 20 µM, confirmation (AID 504614;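 active means mean inhibition of at least 40% at 20 µM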;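 further: plate controls were DMSO wells for no effect and DEVD-CHO caspase inhibitor control wells for full effect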). As to conditions: reconstituted apoptosome, caspase-3 DEVD-Rh110 fluorescence; at 20 µM; hits give high values.
Test [7] is described as follows: detection-step artefacts after completed caspase reaction – biochemical, fluorescence, Rh110, 20 µM, artefact control for Apaf-1 inhibitor project, confirmation (AID 504615;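 active means signal rise of 40% or more at 20 µM, treated as a fluorescence artifact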). As to conditions: quenched caspase reaction, at 20 µM, hits give high values.

Among the data in PubChem BioAssay are inhibition and activation (fluorescence interference) values, retold here.

One may read the inhibition as the relative decrease from the control value, in per cent.

The structures appear in SMILES notation. The list shows a part of the results. A number with no mark means an inactive call. Calls of active or inactive are those of the source.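 How the source made its calls, unless noted: active means mean inhibition above about 50% in the one-dose retest (limit read from the data); inactive means the rest.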

Caspase-3 (Homo sapiens), sequence (P42574 28-227 limits assumed): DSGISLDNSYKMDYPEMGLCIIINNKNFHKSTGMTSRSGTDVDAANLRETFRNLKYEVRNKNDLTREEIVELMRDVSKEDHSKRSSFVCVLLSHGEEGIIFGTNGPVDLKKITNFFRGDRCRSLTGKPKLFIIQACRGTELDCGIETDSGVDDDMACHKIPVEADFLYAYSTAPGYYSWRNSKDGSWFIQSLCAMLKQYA
Sentrin-specific protease 8 (Homo sapiens), sequence (Q96LD8 whole entry, looked up, the tested form may be a part): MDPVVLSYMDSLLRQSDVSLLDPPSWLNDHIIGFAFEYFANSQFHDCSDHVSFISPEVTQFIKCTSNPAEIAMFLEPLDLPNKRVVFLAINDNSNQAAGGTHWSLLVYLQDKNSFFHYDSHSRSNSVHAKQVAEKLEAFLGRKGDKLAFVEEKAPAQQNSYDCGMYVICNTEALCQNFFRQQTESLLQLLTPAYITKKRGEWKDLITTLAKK

As to `COc1cc(NC(=O)COC(=O)c2ccc([N+](=O)[O-])s2)cc(OC)c1OC`, the inhibition in test [1] was 79.5% (active); in test [2], 86.7% (active); in test [3] it was 45.8%; in test [4], 18.4%; in test [5], 0.3%.

With `CC(C)(C)c1ccc(NC(=O)NCc2ccco2)cc1`, the inhibition in test [1] was -28.3%; in test [2] it was -17.7%; in test [3] it was -5.7%; in test [4] it was -5.5%; in test [5], -7.2%.

In the case of `C/C(=N\Nc1nc2ccccc2[nH]1)c1cccs1`, the inhibition in test [1] was 49.6%; in test [2], 49.2%; in test [3], 81.2% (active); in test [4], 63.1% (active); in test [5], 61.7% (active).

As to `O=c1c(-c2ccccc2)coc2cc(O)ccc12`, the inhibition was 61.7% (active) in test [1]; 60.2% (active) in test [2]; 88.2% (active) in test [3]; 85.9% (active) in test [4]; 74.8% (active) in test [5].

As for `Nc1ccccc1/C=N\N=C/c1ccccc1N`, the inhibition is 52.9% (active) in test [1]; 45.3% in test [2]; 85.6% (active) in test [3]; 68.3% (active) in test [4]; 3.9% in test [5].

With `CN1C(=O)/C(=C\c2cc(Br)cs2)c2ccccc21`, the inhibition in test [1] is 27.2%; in test [2], 42.4%; in test [3] it was 23%; in test [4], 18%; in test [5] it was 12.1%.

Regarding `Cc1ccc(C(=O)N/N=C\c2cc(Br)c(Br)o2)cn1`, the inhibition in test [1] is 3.5%; in test [2] it was 12.7%; in test [3], 8.1%; in test [4], 12.1%; in test [5] it was -0.7%; in test [6], 4.66%. Moreover, the activation (fluorescence interference) in test [7] was -11.2%.

Consider `O=C(Nc1ccc(C(=O)O)c(O)c1)c1ccccc1`, for which the inhibition is 73% (active) in test [1]; 73.7% (active) in test [2]; 94.9% (active) in test [3]; 93.7% (active) in test [4]; 82.8% (active) in test [5].

With `N#Cc1c(N2CCCCC2)nc(N)c2c(N)nc(SCC(=O)O)cc12`, the inhibition in test [1] is 11.2%; in test [2], 72.6% (active); in test [3], 61.9% (active); in test [4], 0.8%; in test [5] it was -0.2%; in test [6] it was 31.3%. For the same compound, the activation (fluorescence interference) in test [7] was 7.18%.

Consider `Cc1ccc(-n2ncc3c(Nc4cccc(C(=O)O)c4)ncnc32)cc1`, for which the inhibition in test [1] was 93.9% (active); in test [2] it was 98.1% (active); in test [3] it was 102% (active); in test [4], 44.3%; in test [5] it was 83.5% (active).

`O=C(Nc1sc2c(c1C(=O)O)CCC2)c1ccccc1F`: the inhibition is 94.5% (active) in test [1]; 96.2% (active) in test [2]; 102% (active) in test [3]; 96.3% (active) in test [4]; 94.5% (active) in test [5].

As to `CCCCOc1ccc(-c2nnc(-c3ccco3)o2)cc1`, the inhibition in test [1] was 37.7%; in test [2], 44.6%; in test [3], 41.1%; in test [4], 12.6%; in test [5] it was 2%.

`Cc1cccc(OCC(=O)Nc2ccccc2F)c1`: the inhibition was 20.8% in test [1]; 30.1% in test [2]; 72.8% (active) in test [3]; 62.7% (active) in test [4]; 35.2% in test [5].

Take `O=C1C(=O)N(CCCN2CCOCC2)C(c2ccc([N+](=O)[O-])cc2)/C1=C(\O)c1ccc2c(c1)OCCO2` (stereo unspecified): the inhibition is -13.1% in test [1]; -8.9% in test [2]; -9% in test [3]; -4.4% in test [4]; -12.5% in test [5].

As for `Cc1ccc(-n2cc3ccc([N+](=O)[O-])cc3n2)cc1`, the inhibition is -5.1% in test [1]; 20.7% in test [2]; 61.5% (active) in test [3]; 18.7% in test [4]; -2.9% in test [5].

Regarding `Cc1ccc(C(=O)O/N=C(\N)c2ccccn2)cc1Cl`, the inhibition in test [1] was 38.5%; in test [2], 81.3% (active); in test [3], 27.2%; in test [4], 53.7% (active); in test [5], 50.2% (active).

In the case of `COc1ccccc1-c1nnc(-c2ccc(F)cc2)o1`, the inhibition in test [1] was 33.8%; in test [2], 38.6%; in test [3], 73.8% (active); in test [4], 66.2% (active); in test [5], 60.3% (active).

On to `CCCc1cc(=O)oc2c(C)c(OCC(=O)Nc3ccccn3)ccc12`, for which the inhibition was 18.2% in test [1]; 14.4% in test [2]; 23.3% in test [3]; 39.2% in test [4]; 11.8% in test [5].

As for `O=c1[nH]c(/C=C/c2cccc(Br)c2)nc2ccccc12`, the inhibition in test [1] is 2.7%; in test [2], 1.4%; in test [3], 12.3%; in test [4] it was 17.6%; in test [5] it was 1%.

For `COc1ccc(C(=O)Nc2ccccc2C(=O)N/N=C/c2ccccc2OC)cc1`, the inhibition was 4% in test [1]; 43.4% in test [2]; 52.6% (active) in test [3]; 83.9% (active) in test [4]; 15.2% in test [5].

With `Cc1cccc(OC(=O)c2sc3ncn(C)c(=O)c3c2C)c1`, the inhibition in test [1] is 1.1%; in test [2], 0.1%; in test [3] it was 17.1%; in test [4], 14.4%; in test [5] it was -2.4%.

`Oc1ccc(N=Cc2sc3ccccc3c2Cl)cc1`: the inhibition in test [1] was -10.7%; in test [2] it was -2.2%; in test [3] it was 49.3%; in test [4] it was 1.9%; in test [5], 20.8%; in test [6], 14.4%. Further, the activation (fluorescence interference) in test [7] is 5.12%.
